Many of the other results were omitted from the sample, so hits are more common in it than they were.
PKM2 inhibitor = blocks activity of human pyruvate kinase M2; P14618; purified PKM2, ATP generation, Kinase-Glo luminescence; Potency, µM (top dose mostly 57.5 µM), inactives show top-dose activity change, negative = inhibition, hits mostly inhibitors; 260,000 tested, 0.058% active; AID 1634; active means well fitted inhibition curve with a large enough effect; further: nearly all actives have a fitted effect of over 60% in size
Target sequence (P14618 whole entry, looked up): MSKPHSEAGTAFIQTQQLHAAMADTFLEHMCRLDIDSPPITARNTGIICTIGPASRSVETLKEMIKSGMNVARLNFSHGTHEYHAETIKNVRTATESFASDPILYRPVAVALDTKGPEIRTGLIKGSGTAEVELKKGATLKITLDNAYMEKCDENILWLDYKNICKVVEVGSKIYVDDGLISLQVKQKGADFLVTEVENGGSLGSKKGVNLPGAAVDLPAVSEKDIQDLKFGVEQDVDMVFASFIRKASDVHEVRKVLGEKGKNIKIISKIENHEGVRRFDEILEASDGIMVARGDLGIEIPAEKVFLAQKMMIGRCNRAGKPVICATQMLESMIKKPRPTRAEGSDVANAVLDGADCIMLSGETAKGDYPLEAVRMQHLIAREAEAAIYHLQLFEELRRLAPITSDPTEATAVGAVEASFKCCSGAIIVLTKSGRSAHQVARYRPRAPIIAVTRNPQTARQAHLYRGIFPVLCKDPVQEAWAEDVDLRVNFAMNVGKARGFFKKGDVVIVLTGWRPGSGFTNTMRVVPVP
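Coupled luciferase luminescence (Kinase-Glo) detects ATP generated from 0.1 mM ADP and 0.5 mM PEP in imidazole buffer pH 7.2 with KCl, MgCl2; 1 h at room temperature. Enzyme at intermediate activity; normalized to uninhibited and no-enzyme controls.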
* = called active by the depositor. Potency means the concentration at half of the fitted maximal effect.

SMILES	PKM2 inhibitor
CCN(CC)CCn1c(C)nc2ccccc21	0.4%
CC(=O)N(C1CC(C)C(C#N)(C#N)C1(C#N)C#N)N(C)C (configuration not stated)	32.2%
O=C(c1ccc(Br)o1)N1CCN=C1SCc1cccnc1	35.0%
Cc1ccc(S(=O)(=O)CC(O)COc2ccc(F)cc2Cl)c(C)c1 (configuration not stated)	70.8%
Cc1noc(C)c1S(=O)(=O)N1CCC(C(=O)Nc2ccccn2)CC1	39.3%
Cn1cccc1/C=N/N1CCN(c2ccccn2)CC1	44.2%
CC1(C)C(=O)Nc2ccccc2N1C(=O)CSc1ncccn1	-3.8%
COC(=O)N/N=C\c1cc2c(cc1Br)OCO2	30.9%
COc1cccc(NC(=O)CSc2nnc3cc(C)nc(N)n23)c1	134.8%
O=C(COc1ccc(/C=N/NS(=O)(=O)c2ccccc2)cc1)NCc1ccccc1	0.2%
Cn1c(NCc2c[nH]c3ccccc23)nc2ccccc21	53.4%
COC(=O)Nc1nc(-c2ccc(F)cc2)c(C)s1	39.5%
O=C(CSC1=NCCS1)Nc1cccc(F)c1	45.8%
O=C(Oc1ccc2ccc(O)cc2c1)c1ccccc1Cl	49.6%
O=[N+]([O-])c1ccc(-n2nnnc2-c2ccccc2)cc1	30.6%
Cc1ccc(-c2nnn(CC(=O)N(Cc3ccco3)C(C(=O)NC(C)(C)C)c3cccs3)n2)o1 (configuration not stated)	30.9%
CCOC(=O)C1=C(Cc2ccc(C)cc2)C(=O)c2ccccc2C1=O	40.2%
CCN1/C(=C/c2ccc3ccccc3[n+]2CC)C=Cc2ccccc21	14.1µM*
C=CCn1c(-c2ccc(OC)c(OC)c2)cs/c1=N\c1ccccn1	44.6%
Cc1ccc(C(=O)O/N=C(\N)c2ccccn2)c(Cl)c1	14.1µM*
O=C(c1ccc(Cn2cc(Br)cn2)cc1)N1CCN(c2ccccc2)CC1	65.2%
Cc1[nH]n(-c2ccccc2)c(=S)c1C=Nc1ccc([N+](=O)[O-])cc1	11.2µM*
CCOC(=O)C1=C(C)N=c2s/c(=C/c3ccco3)c(=O)n2C1c1cccc(OC)c1 (configuration not stated)	32.3%
Cc1cc(N2CCCN(C)CC2)nc2cc(Cl)ccc12	35.6%
CC(=O)N1N=C(c2ccc(C)cc2)CC1c1ccc2c(c1)OCO2 (configuration not stated)	50.4%
SMILES	PKM2 inhibitor
c1c2c(cc3sc(N4CCOCC4)nc13)OCCO2	14.1µM*
COc1cccc(C(=O)O/N=C(\N)c2ccccn2)c1	8.91µM*
Cc1cc(C2=CC(C)(c3cc(C)oc3C)Nc3nc(C(F)(F)F)nn32)c(C)o1 (configuration not stated)	94.2%
Cc1ccc(C(=O)O/N=C(\N)c2ccccn2)c(C)c1	7.94µM*
COc1cc(/C=C(\C#N)C(N)=O)ccc1OS(=O)(=O)c1ccc(C)cc1	46.4%
Cn1c(/C=C/c2ccccc2)nc2ccccc21	12.6µM*
Cc1cccc(N(C)S(=O)(=O)c2cc3c(cc2C)n(C)c(=O)c(=O)n3C)c1	75.1%
CC(NC(=O)c1ccc(OC2CCN(Cc3ccccn3)CC2)cc1)c1ccccc1 (configuration not stated)	74.5%
CCC(NC(=O)c1[nH]c(C)c(C(C)=O)c1C)c1ccc(Br)cc1 (configuration not stated)	41.9%
O=C(NC1CSC/C1=N\O)c1ccccc1 (configuration not stated)	34.5%
COc1cc2c(cc1OC)C(c1cccc(F)c1)CC(=O)N2 (configuration not stated)	32.2%
Cc1cccc(CSc2nn3c(=O)c(C)nnc3s2)c1	64.7%
COc1ccc(-c2nnc(SCC(=O)NCC3CCCO3)n2C)cc1 (configuration not stated)	67.3%
CCCN(C(=O)c1cc2c(s1)CCC2)c1c(N)n(Cc2ccccc2)c(=O)[nH]c1=O	61.7%
O=C(Nc1ccccn1)c1onc2c1CCCC2	14.1µM*
N#C/C(=C/Nc1ccccc1C(=O)O)C(N)=O	-7.9%
CN1C(=O)Cc2cc(S(=O)(=O)NCc3cccs3)ccc21	44.5%
CCOC(=O)C(Nc1ccc2ccccc2c1)C(=O)OCC	30.4%
O=C(CSc1ccc(-c2cccs2)nn1)Nc1ccccc1	44.1%
Cn1c(=O)c2c(nc(Br)n2C/C=N/NC(N)=S)n(C)c1=O	87.0%
O=C(Nc1ccccc1)c1cc2ccccc2o1	11.2µM*
COc1ccc(C(CNC(=O)c2ccco2)N2CCCCC2)cc1 (configuration not stated)	72.6%
CN(C)c1ccc(/C=N/NC(=O)c2ccnn2C)cc1	7.94µM*
CCOc1ccc(-c2ccc(SC)nn2)cc1	3.16µM*
Cc1ccc(NS(=O)(=O)c2ccc3oc(=O)ccc3c2)cc1Cl	87.4%
SMILES	PKM2 inhibitor
O=C1C2C3C=CC(CNS(=O)(=O)c4ccccc4)(O3)C2C(=O)N1c1ccc(Cl)cc1 (configuration not stated)	30.8%
Cc1ccc(/C=C/C(=O)Nc2cccc3cccnc23)o1	53.4%
Cc1cccc(NC(=O)c2onc3c2CCCC3)n1	12.6µM*
Cc1ccc2c(c1)C(N1CCCC1=O)CC(c1ccco1)N2 (configuration not stated)	14.1µM*
Fc1ccccc1-c1nc2ccccc2[nH]1	31.6µM*
COc1cccc(N2CCN(C(=O)CN(c3ccc(C)cc3)S(=O)(=O)c3c(C)n[nH]c3C)CC2)c1	35.9%
N/C(=N\OC(=O)CCCN1C(=O)c2ccccc2C1=O)c1ccccn1	55.2%
O=c1cc(N2CCCCC2)[nH]c(=O)n1C1CCCCC1	63.0%
O=C(NCc1ccc(F)cc1)C1CCN(S(=O)(=O)c2ccc3c(c2)OCCCO3)CC1	45.5%
O=C1CC(Sc2ccc(Cl)cc2)C(=O)N1c1ccc2c(c1)OCCO2 (configuration not stated)	40.0%
Cc1ccc(-c2ccc(SCC(=O)Nc3cc(C)on3)nn2)cc1	-1.6%
Cn1ccs/c1=N\S(=O)(=O)c1ccc(Br)cc1	75.5%
CC(=O)c1ccc(N2CCc3ccccc3C2)c([N+](=O)[O-])c1	49.7%
CCOC(=O)c1sc(NC(=O)/C=C/c2ccc(F)cc2)nc1C	79.1%
Cc1ccc(-c2cc(C(=O)Nc3ccccn3)c3ccccc3n2)o1	32.7%
Cc1ccsc1/C=N/Nc1nc(=O)[nH]nc1C	14.1µM*
CCOC(=O)C(Cc1ccccc1)C(=O)Nc1nccs1 (configuration not stated)	44.9%
O=C1c2oc3ccccc3c(=O)c2C(c2cccnc2)N1Cc1ccco1 (configuration not stated)	36.0%
O=C(CCCc1nc2ccccc2s1)Nc1nccs1	32.4%
CCOc1cc(NC(=O)c2cccs2)c(OCC)cc1NC(=O)c1cccnc1	79.3%
Brc1cnc2nc(SCc3nc4ccccc4[nH]3)[nH]c2c1	41.5%
Cc1ccc(C=C2C(=O)c3ccccc3C2=O)o1	14.1µM*
COc1cccc(NC(=O)CSc2nnc(C)s2)c1	41.6%
Cc1ccc(-c2cc3c(nn2)-c2ccccc2C3=O)cc1	12.6µM*
CC1(C)SC(=S)N(c2ccccc2)C1/[N+]([O-])=C/c1cccc([N+](=O)[O-])c1 (configuration not stated)	33.2%
SMILES	PKM2 inhibitor
Cc1ccc(C(=O)O/N=C(\N)c2ccccc2)c(Cl)c1	17.8µM*
Cc1cc(C)c2cc(CN(Cc3ccco3)C(=O)NCc3ccccc3)c(=O)[nH]c2c1	50.7%
Cc1ccccc1N1CCN(S(=O)(=O)c2nnc(NC(=O)CC(C)C)s2)CC1	48.4%
Cc1cc(=O)n(C)c(=O)n1CCCCOc1ccc([N+](=O)[O-])cc1	53.8%
Cc1ccc(NC(=O)c2cc(-c3ccc(C)o3)nc3ccccc23)cc1	47.5%
CC(=O)Oc1ccc(NC(=O)Cc2ccccc2)c(C(=O)O)c1	-0.6%
CS(=O)(=O)N(CC(=O)N/N=C/c1cc2c(cc1Br)OCO2)c1ccccc1Br	42.2%
